Assay results taken from PubChem BioAssay (NCATS).
Results filed as inconclusive are left out. A number with no mark means an inactive call. The source made the active and inactive calls. Calls follow the shape of the dose curve; as a rule, active = well fitted inhibition curve with a large enough effect; inconclusive = small, poorly fitted or top-dose-only effect; inactive = no such curve, though single readings can be large or run the other way.

assay: qHTS assay for measurement of the activity of small molecule inhibitors on Zika virus induced Caspase-3 activity in human iPSC derived neural progenitor cells (hNPCs) (AID 1224857); details: hNPCs ZIKV-induced caspase-3/7, Caspase-Glo luminescence, 6 h; series mostly up to 45.7 µM; activity change, negative = inhibition: at the top concentration; also: nearly all actives have a fitted effect of over 65% in size
Text: National Center for Advancing Translational Sciences [NCATS]
Johns Hopkins University School of Medicine
Increase in the Caspase-3 activity indicates an activation of apoptosis cell death pathway caused by Zika virus infection in certain types of neuronal cells including human neural progenitor cells (hNPCs), astrocytes, and astrocytoma cell line (SNB-19). This cell-based caspase-3 activity assay measures the increased caspase-3 activity in the human iPSC derived neural progenitor cells (hNPCs) after a 6-hour Zika virus infection with a luminescence readout. A decrease in the luminescence signal in this assay by small molecule treatment indicates an inhibitory effect of that small molecule on the Zika virus induced caspase-3 activity that may correlate with its effect on reduction of Zika virus caused cell death.
The medium for hNPCs consists of DMEM/F12, N2 supplement (ThermoFisher, Cat.# 17502048), NEAA (ThermoFisher, Cat. # 11140050), 2 ug/ml heparin, 2 uM cyclopamine, and B27 (ThermoFisher, Cat. # 17504044). A Caspase-Glo 3/7 assay kit (catalog number G8092; Promega, Madison, WI) was used to detect caspase-3 activity induced by Zika virus infection in human cells. The reagent mixture was reconstituted as described in the protocol from the manufacturer. Polystyrene tissue culture treated and PDL coated white plates were obtained from Greiner Bio-One (Monroe, NC). Cells were seeded in 384- or 1536-well assay plates and cultured at 37 C with 5% CO2 for 16 to 20 hours. The typical cell seeding density in the 1536-well plate assay is 350 cells/well in 3 ul medium for hNPCs in tissue culture treated plates. Compounds were added to cells and incubated for one hour before addition of ZIKV solution to cells (2 FFU/cell). After incubation at 37 C with 5% CO2 for 6 hours, the reagent mixture of Caspase-Glo 3/7 assay kit was added to each well, followed by incubation at room temperature for 30 minutes. The luminescence intensity of the assay plates was measured using a ViewLux plate reader (PerkinElmer). Data were normalized by using the cell-containing wells without ZIKV as a negative control (0% induction of caspase 3/7 activity) and wells containing ZIKV infected cells (Caspase-3 activity induced) as a positive control (100% induction of caspase 3 activity). The percentage inhibitions of the increased Caspase-3 activity by small molecule inhibitors were then calculated.

Row | Compound | activity change, negative = inhibition | Potency
1 | Oc1cccc2cccnc12 | -4.97% | 
2 | CCCC(C)(COC(N)=O)COC(=O)NC(C)C (stereo not given) |  | inactive
3 | N[C@@H](Cc1ccc(Oc2cc(I)c(O)c(I)c2)c(I)c1)C(=O)O | -3.81% | 
4 | c1ccc2c(c1)OCC(C1=NCCN1)O2 (stereo not given) |  | inactive
5 | NN=C(N)N |  | inactive
6 | FC(F)(F)c1cccc(C2=CCN(CCc3ccc4ccccc4c3)CC2)c1 | -12.7% | 
7 | CN1C(=S)CN=C(c2ccccc2)c2cc(Cl)ccc21 | -0.201% | 
8 | CO[C@]12CC[C@@]3(C[C@@H]1[C@](C)(O)C(C)(C)C)[C@@H]1Cc4ccc(O)c5c4[C@@]3(CCN1CC1CC1)[C@H]2O5 | -5.22% [at 92.8 µM] | 
9 | COC[C@@H](NC(C)=O)C(=O)NCc1ccccc1 | 12.3% | 
10 | CCCN1CCC[C@@H]2Cc3[nH]ncc3C[C@H]21 |  | inactive
11 | Cc1ccc(-c2nc3ccc(C)cn3c2CC(=O)N(C)C)cc1 | -7.94% | 
12 | NCC(CC(=O)O)c1ccc(Cl)cc1 (stereo not given) |  | inactive
13 | CC[N+](CC)(CC)CC |  | inactive
14 | CN(C)CCN(C)CCc1ccc(Cl)c(Cl)c1 | 15.4% | 
15 | Cc1sc2c(c1C)C(c1ccc(Cl)cc1)=N[C@@H](CC(=O)OC(C)(C)C)c1nnc(C)n1-2 | 31.5% | 
16 | CC(O)(CS(=O)(=O)c1ccc(F)cc1)C(=O)Nc1ccc(C#N)c(C(F)(F)F)c1 (stereo not given) |  | inactive
17 | C=CCN1CC[C@]23c4c5ccc(O)c4O[C@H]2C(=O)CC[C@@]3(O)[C@H]1C5 | 0.692% | 
18 | O=C1CC[C@@]2(O)[C@H]3Cc4ccc(O)c5c4[C@@]2(CCN3CC2CC2)[C@H]1O5 | 11.7% | 
19 | COc1ccc(C(CN(C)C)C2(O)CCCCC2)cc1 (stereo not given) |  | inactive
20 | O=c1[nH]c2ccccc2n1C1CCN(CCCC(c2ccc(F)cc2)c2ccc(F)cc2)CC1 |  | inactive

Row | Compound | activity change, negative = inhibition | Potency
21 | COc1ccccc1N1CCNCC1 |  | inactive
22 | Cc1cccc(C)c1NC1=NCCCS1 |  | inactive
23 | O=[N+]([O-])c1cc([As](=O)(O)O)ccc1O | 17.5% | 
24 | Oc1ccccc1-c1ccccc1 | 18.2% | 
25 | CN1CCN(C(=O)O[C@H]2c3nccnc3C(=O)N2c2ccc(Cl)cn2)CC1 |  | inactive
26 | COc1ccc(Cc2nccc3cc(OC)c(OC)cc23)cc1OC |  | inactive
27 | CC(C)NCC(O)c1ccccc1Cl (stereo not given) | -0.848% | 
28 | CC(C)=CCOc1c2occc2cc2ccc(=O)oc12 |  | inactive
29 | CC(C)(C)CC(C)(C)c1ccc(O)cc1 |  | inactive
30 | C=C1CC[C@@]2(O)[C@H]3Cc4ccc(O)c5c4[C@@]2(CCN3CC2CC2)[C@H]1O5 | -1.6% | 
31 | NP(N)(=O)NC(=O)c1ccc(F)cc1 | 5.16% | 
32 | CC1NCCOC1c1ccccc1 (stereo not given) | 8.48% | 
33 | COC[C@H]1OC(=O)c2coc3c2[C@@]1(C)C1=C(C3=O)C2CCC(=O)[C@@]2(C)C[C@H]1OC(C)=O (stereo not given in full) | 77.8% | 
34 | CCN(CC)CCOC(=O)C(O)(c1ccccc1)c1ccccc1 | -4.55% | 
35 | NCCc1cc(O)c(O)cc1O | -5.24% | 
36 | Cc1ccc2c(c1)C1CN(C)CCC1N2 (stereo not given) | 4.04% [at 20.5 µM] | 
37 | CN(C)CCc1ccc(O)cc1 |  | inactive
38 | CC1OC(C)OC(C)O1 (stereo not given) | -16.6% | 
39 | CCN(CC)C(=O)N[C@@H]1C=C2c3cccc4[nH]cc(c34)C[C@@H]2N(C)C1 | -3.64% | 
40 | Clc1ccc(CCC(Cn2ccnc2)Sc2c(Cl)cccc2Cl)cc1 (stereo not given) |  | inactive
